Most compounds without a hit are left out; they make up all but 3.1% or so of the library.
C2C12 statin: suppressors of simvastatin-induced myotoxicity in C2C12 myotubes; ATP luminescence, 48 h; scaled: DMSO 0, geranylgeraniol control 100; rescue of ATP level, % at 7.49 µM; 330,000 compounds, 0.78% hits; AID 602340;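 active = mean ATP rescue above about 67%, or every replicate alone reaching that limit, limit read from the data, passing the limit was not always enough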;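 note: myotubes were challenged with 10 µM simvastatin during compound exposure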
INS-1E GSIS act: GLuc luminescence reporter in INS-1E cells, primary screen for activators of glucose-dependent secretion of insulin; INS-1E GLuc reporter insulin secretion, 2-3 h; 370,000 compounds, 0.61% hits; activation, % at 16.6 µM;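 active = lowest replicate activation of at least 40%, so every replicate reaches that level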;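 note: 0% = median of neutral control wells and 100% = median of IBMX positive control wells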
Env fusion inh: blocks HIV Env-driven cell-cell fusion. HeLa-JRFL Env/CEM21 cell fusion, luciferase. inhibition, % at 12.3 µM. 360,000 compounds, 1.1% hits. AID 651610;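 active = mean replicate inhibition score of at least 50 and every replicate individually at or above 50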;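 note: 0% = plate neutral controls and 100% = maraviroc near 300 nM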
EWS-Fli block: EWS/Fli transcriptional activity inhibition. A673 NR0B1-luciferase reporter, viability-normalised. 350,000 compounds, 0.67% hits. inhibition, % at 12.6 µM;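 active = mean inhibition of at least 50% after viability correction, with every replicate also passing that limit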;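 note: firefly luciferase signal divided by Alamar Blue viability fluorescence both relative to DMSO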
PAX8 reporter: lowers PAX8-driven luciferase in RMG-I cells | 360,000 compounds, 1.2% hits | RMG-I TPO-luciferase reporter, SteadyGlo, 24 h | inhibition, % at 12.6 µM;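 active = mean replicate inhibition at least 60% with every replicate also reaching 60%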;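 note: luciferase light reporting Pax8 driven TPO promoter activity; plate controls were median of neutral control wells for no effect and mitoxantrone controls for full effect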
miR122 inh: blocks miR-122 activity in Huh7 sensor cells | Huh7 miR-122 Renilla luciferase sensor, 48 h; neutral wells = 0, positive control = 100 | activation (reporter increase), % at 12.5 µM | 340,000 compounds, 0.3% hits;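 active = mean replicate activation score at least 90 and every replicate individually at or above 90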;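 note: higher luciferase means less miR-122 activity so hits act as miR-122 inhibitors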
* marks the source's active call; other numbers are inactive results; ? = inconclusive; . = not tested or not shown; ! = a repeat was not active; [ ] = another dose, or the depositor's remark.

SMILES	C2C12 statin	INS-1E GSIS act	Env fusion inh	EWS-Fli block	PAX8 reporter	miR122 inh
Cn1nnc2c(sc3nc(N4CCOCC4)c4c(c32)CCCC4)c1=O	118*	.	.	.	.	-7
COc1ccccc1CNC(=O)C[C@H]1C[C@@H]2c3cc(NC(=O)c4cccnc4)ccc3O[C@@H]2[C@@H](CO)O1	5	17	90*[16.7 µM]	-6	-32	-3[16.7 µM]
CNC(=O)C[C@H]1CC[C@@H]2[C@H](COc3ccc(NC(=O)Nc4ccc(F)cc4)cc3C(=O)N2C)O1	-3	-18	17[16.7 µM]	-9	-12	-5[16.7 µM]
CO[C@H]1CC[C@H]2CCN(C)C(=O)C[C@@H](c3ccccc3)CN(C)C(=O)c3cccc(C#N)c3OC[C@H]1O2	-5	11	-1[16.7 µM]	9	9	.
Cc1ccc(CNC(=O)C(=O)NCCC2CCCCN2S(=O)(=O)c2ccc(C)cc2)cc1 (stereo not drawn)	14	-33	.	4	17	.
CCOC(=O)c1c(C)n(-c2ccc(C)cc2)c2ccc(OCC(O)CN3CCN(C)CC3)cc12 (stereo not drawn)	.	122*	26	7	28	.
COc1ccc(NC(=O)N2CC(=O)N3[C@H](C2)[C@@H](c2ccc(/C=C/c4ccccc4)cc2)[C@@H]3CO)cc1	.	0	.	-7	-23	.
COc1ccccc1CN1C[C@@H]2C[C@@H](C3=Cc4cc(Cl)ccc4OC3)N3CCC[C@@]23C1=O	.	-9	67*	15	12	.
Cc1noc(C)c1S(=O)(=O)Nc1ccc2c(c1)C(=O)N([C@@H](C)CO)C[C@@H](C)[C@H](CN(C)C(=O)Nc1ccc3c(c1)OCO3)OCCCC[C@@H](C)O2	.	5	-20[16.7 µM]	-4	.	-4[16.7 µM]
O=C(NC1=C(NC2CCS(=O)(=O)C2)C(=O)c2ccccc2C1=O)c1ccccc1 (stereo not drawn)	-15	-32	57*	30	96*	17
CCCNC(=O)C[C@@H]1C[C@H]2c3cc(NS(=O)(=O)c4cccc(OC)c4)ccc3O[C@H]2[C@H](CO)O1	-2	-6	.	15	.	6[16.7 µM]
C[C@H](C(=O)N(C)C[C@@H]1OCc2ccccc2-c2ccccc2C(=O)N([C@@H](C)CO)C[C@@H]1C)c1ccccc1	.	-4	58*[16.7 µM]	-5	-2	.
C[C@@H]1CCCCO[C@@H](CN(C)S(=O)(=O)c2ccccc2)[C@@H](C)CN([C@H](C)CO)C(=O)c2cc(NC(=O)Nc3ccc(C(F)(F)F)cc3)ccc2O1	.	33	1[16.7 µM]	4	-4	-1[16.7 µM]
CN1C(=O)c2cc(NC(=O)c3ccc(F)cc3)ccc2OC[C@@H]2O[C@H](CC(=O)N3CCOCC3)CC[C@@H]21	-5	0	20[16.7 µM]	14	-11	1[16.7 µM]
Fc1cccc(-c2ccc(C3[C@@H]4CN(Cc5cccnc5)C[C@H]3N4)cc2)c1 (stereo partly drawn)	.	-8	.	-1	-20	.
CS(=O)(=O)c1ncc(Cl)c(C(=O)Nc2ccc3ccccc3c2)n1	.	68	-260	84*	89*	.
CCCc1cc(C(=O)NCCc2ccccc2)no1	2	.	1	-65	-151	0
O=C(NNC(=O)C1CC1c1ccccc1)Nc1cccc(Cl)c1 (stereo not drawn)	1	-12	56*	.	.	.
CC(=O)Nc1ccc(C2=NNC(=Nc3cccc(S(=O)(=O)N(C)C)c3)SC2)cc1	-127	.	.	.	.	-15
CCCCCCCCN1C(=O)[C@H](CC(=O)NCc2cccs2)C[C@@]2(C(=O)OCC)CCCC=C12	.	-32	88*	13	27	.
CC1CCN(C(=O)c2cc(F)c(F)cc2Cl)CC1	135*	.	3	.	-9	5
O=C(c1cccs1)N1C[C@@H](O)[C@H](n2cc(C3CC3)nn2)C[C@@H]1c1ccccc1	2	6	11	-8	2	1
Nc1ccc2oc(-c3cccc4ccccc34)nc2c1	89*	.	.	.	.	10
COC(=O)c1ccc(CNCC(O)COc2ccc(-c3ccccc3)cc2)cc1 (stereo not drawn)	0	4	6	4	-12	0
C[C@@H]1CN([C@@H](C)CO)C(=O)c2cc(NC(=O)Nc3ccc(C(F)(F)F)cc3)ccc2O[C@@H]1CN(C)C(=O)NC1CCCCC1	0	-2	.	-7	24	-7[16.7 µM]
SMILES	C2C12 statin	INS-1E GSIS act	Env fusion inh	EWS-Fli block	PAX8 reporter	miR122 inh
C[C@@H]1CCCCO[C@@H](CN(C)S(=O)(=O)c2ccc(F)cc2)[C@H](C)CN([C@H](C)CO)C(=O)c2cc(NC(=O)CCCN(C)C)ccc2O1	.	-3	-3[16.7 µM]	0	56	18[16.7 µM]
O=C(CSc1nc2ccccc2n1S(=O)(=O)c1cccc([N+](=O)[O-])c1)NCCc1ccccc1	.	9	73*	-4	1	.
O=C1CCCC2=C1C(c1cccs1)Nc1ccc3ncccc3c12 (stereo not drawn)	139*	-3	28	.	.	-3
CCN(CC)CCN(C(=O)c1ccc(S(=O)(=O)N2CCCC2)cc1)c1nc2cc(C)cc(C)c2s1	3	40*	5	.	-4	-2
COc1ccccc1-c1ccc2c(c1)[C@@H]1[C@@H](CCN1S(=O)(=O)c1ccccc1F)[C@H](CO)N2	3	22	.	18	81*	-6[16.7 µM]
COc1ccc([Si](C)(C)[C@H]2[C@H](CCO)O[C@@]3(C(=O)N(Cc4cccc(NC(C)=O)c4)c4ccccc43)[C@@H]2C)cc1	.	.	-4[16.7 µM]	21	?	.
CCN1CCN(Cc2ccc(NC(=O)c3ccc(C)c(NC(=O)c4c[nH]c5cc(C(F)(F)F)ccc5c4=O)c3)cc2C(F)(F)F)CC1	-65	2	106*!	63*!	80*	-33
Cc1nn(C)c(C(=O)Nc2ccn(Cc3c(F)c(F)cc(F)c3F)n2)c1[N+](=O)[O-]	-13	-2	-1	.	.	-6
COc1ccccc1C1CC(=O)Nc2cc(C)c(C)cc21 (stereo not drawn)	3	-20	6	54*	53	.
C[C@H]1CN([C@@H](C)CO)C(=O)c2cc(NC(=O)c3ccncc3)ccc2O[C@H]1CN(C)C(=O)NC1CCCCC1	3	3	.	4	-17	-4[16.7 µM]
O=C1O[C@H](c2ccccc2)[C@H](c2ccccc2)N2[C@H]1[C@@H](C(=O)N1CCCCCCC1)[C@]1(C(=O)Nc3ccc(C#CC4(O)CCCCCC4)cc31)[C@H]2c1ccc(OCCO)cc1	.	.	2[16.7 µM]	1	-1	.
COC(=O)[C@]12C[C@H](CC(=O)N3CCN(C(=O)c4ccco4)CC3)C(=O)N(Cc3ccccc3)C1=C[C@H](C(C)(C)C)O[C@@H]2C	.	.	1	6	74*	.
COc1ccc(S(=O)(=O)Nc2ccc3c(c2)C(=O)N([C@@H](C)CO)C[C@H](C)[C@H](CN(C)S(=O)(=O)c2ccccc2)O3)cc1	-4	-1	15[16.7 µM]	-3	7	-8[16.7 µM]
COc1cc(C2c3cc4c(cc3OC(N3CCCCC3)C2C)OCO4)cc(OC)c1O (stereo not drawn)	.	6	-5	9	5	1
CC(C)OC(=O)N(C)C[C@H]1OCc2ccccc2-c2ccccc2C(=O)N([C@@H](C)CO)C[C@@H]1C	-8	3	6[16.7 µM]	-6	-22	.
COc1ccc(NC(=O)N(C)C[C@@H]2Oc3ccc(NC(=O)Nc4cccc5ccccc45)cc3C(=O)N([C@H](C)CO)C[C@H]2C)cc1	.	-17	0[16.7 µM]	0	.	1[16.7 µM]
